Measurements: PubChem BioAssay AID2216 (Broad Institute, 2009)
Screen size: about 300,000 compounds; about 3,300 (1.1%) were called active. About 6% were inconclusive and are not listed.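 The calls were made as follows: active = more than half of the replicate wells show a fall in the fluorescence ratio signal beyond about 16% (limit read from the data, passing the limit was not always enough); inconclusive = exactly half of the replicate wells pass the set limit; inactive = fewer than half of replicates pass the limit.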 The list comes from a sample in which actives are over-represented; it also holds similar structures and randomly drawn compounds.

system: Ran GTPase (GTP-bound) - importin-beta complex; assay: disruptors of Ran-importin-beta complex formation – biochemical, FRET, CFP-Ran, YFP-importin-beta, homogeneous, primary screen (AID 2216); conditions: cell-free CFP-Ran/YFP-importin-beta FRET ratio; stronger effect = higher value; concentration not given here;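 also: 0% = DMSO wells and 100% = Ran loaded with GDP instead of GTP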

inhibition, inactive:
CC(=O)N/C(=C\c1ccccc1)C(=O)OC(C)C(=O)N(C)c1ccccc1 (stereo not drawn) 1.82%, CCCCN(C(=O)c1ccc(S(=O)(=O)N2CCOCC2)cc1)C1CCS(=O)(=O)C1 (stereo not drawn) -4.84%, COc1ccc(NC(=O)CN(C)C(=O)c2cc(-c3ccc(C)o3)nc3ccccc23)cc1 3.47%, COC(=O)C1=CN(Cc2ccc(OC)c(OC)c2)C=C(C(=O)OC)C1c1cccs1 -0.0693%, CCN(CCCNC(=O)CCn1c(=O)[nH]c2ccsc2c1=O)c1ccccc1 8.57%, NC(=O)CSc1nnc(NC(=O)c2ccc3ccccc3c2)s1 5.81%, CSCCC(NC(=O)COc1ccccc1)C(=O)OCCOc1ccc(F)cc1 (stereo not drawn) 6.76%, Cc1ccc(CCNC(=O)c2ccc3nc4ccccc4c(=O)n3c2)cc1 8.55%, Fc1ccc(NC(=S)N2CCc3[nH]c4ccccc4c3C2)cc1 9.84%, Cc1sc2ncnc(N3CCC(C(=O)NNC(=O)c4ccc(F)cc4)CC3)c2c1C 0.666%, Cc1ccc2nc(N3CCN(C(=O)c4ccco4)CC3)sc2c1 -2.41%, CCOc1ccccc1NC(=O)c1cccnc1 -0.62%, O=C(Nc1ccccc1N1CCCC1)c1ccc(F)c(S(=O)(=O)N2CCOCC2)c1 1.55%, COC(=O)c1ccc(S(=O)(=O)NCc2ccccc2)n1C -3.7%, OCc1ccc(-c2ccccc2)c(-c2ccccc2)c1 3.41%, CCn1c2ccccc2c2cc(NC(=O)C/C(C)=N/NC(=O)c3ccccc3N)ccc21 -6.36%, O=C(Cc1ccc(-n2c(=O)[nH]c3ccccc3c2=O)cc1)N1CCN(c2cccc(Cl)c2)CC1 2.52%, CCOC(=O)c1ccc2c(c1)nc(C)n2CC -1.9%, Cc1cc(NC(=O)CCS(=O)(=O)c2ccc(F)cc2)no1 -2.56%, COc1ccccc1CCC(=O)OCC(=O)N1CCN(S(=O)(=O)c2ccc(C)cc2C)CC1 -0.0627%, CC12CCC(=O)N1C(C(=O)NCCN1C(=O)S/C(=C\c3ccccc3F)C1=O)CS2 (stereo not drawn) 6.01%, CCCCN1C(=O)CCC(C(=O)O)C1c1ccc(OC)cc1 (stereo not drawn) -1.74%, COc1ccc(CN2[C@@H](CC(=O)O)c3cc(F)ccc3S2(=O)=O)cc1 3.99%, COCCn1c(SC(C)C(=O)NC2CC2)nnc1-c1cccc(C)c1 (stereo not drawn) -0.425%, O=C1CCc2cc(S(=O)(=O)Nc3ccc(C(F)(F)F)cc3)cc3c2N1CC3 -3.26%, COC(=O)c1ccc(C(=O)Nc2cc(Cl)ccc2Cl)cc1NC(=O)c1ccccc1C 2.78%, CCCCCCCNC(=O)C1(CC2CC(c3cccc(Br)c3)=NO2)CCN(C(=O)c2cc(OCC)c(OCC)c(OCC)c2)CC1 (stereo not drawn) -1.08%, COc1ccc(C2/C(=C(/O)c3ccc(OC(C)C)cc3)C(=O)C(=O)N2CCCN2CCOCC2)cc1 (stereo not drawn) -1.52%, CCOC(=O)c1c(C)oc2ccc(OCC(=O)N(CC)CC)cc12 -3.75%, O=C(NCCc1c[nH]c2ccccc12)C(=O)NCC1CCCO1 (stereo not drawn) 0.222%, CCN1CCN(C(=O)N(Cc2ccc(Cl)cc2)S(=O)(=O)c2ccc(C)cc2)CC1 9.84%, CC(=O)Nc1ccc(/C=C/C(=O)c2ccccc2)cc1 -0.329%, CCCCN1C(N)=NC[C@@H]1CC1CCCCC1 0.418%, Cc1ccc(C(=O)NCCN2CCOCC2)cc1C -1.81%, Cc1ccc(C(=O)N2CCN(C(=O)N3CCOCC3)CC2)cc1 -2.03%, Cc1cc(Nc2ccccc2)n(C(=O)c2ccc(N)cc2)n1 11.7%, CCN(CC(=O)Nc1c(F)cccc1F)C(=O)CN1c2cccc3cccc(c23)S1(=O)=O -0.907%, Cc1cc(=O)oc2cc(NC(=O)C(C)Oc3ccccc3)ccc12 (stereo not drawn) 3.05%, COc1ccc(C(C#N)(CC(=O)O)c2cnccn2)cc1OC (stereo not drawn) 5.73%, CCN(CC)C(=O)CCC(=O)Nc1ccc(C(=O)OC)cc1 -3.39%, O=C1OC(/C=C/c2ccccc2)=NC/1=C/c1ccco1 0.891%, Cc1nc2ccccc2c(=O)n1-c1ccc(NS(=O)(=O)c2ccc(F)cc2F)cc1 0.359%, CCOC(=O)C1=C(O)/C(=C/c2cc(C)n(-c3ccccc3)c2C)N=C1C 3.69%, CCOc1ccccc1NC(=O)Cn1nnc(C(=O)NCc2cccs2)c1N 1.12%, Cc1nc(Nc2ccc3c(c2)OCCO3)c2nnn(Cc3ccccc3Cl)c2n1 3.56%, CC1CC(C)(C)CC2(C1)NC(=O)N(CC(=O)Nc1nccs1)C2=O (stereo not drawn) -1.02%, CC(C)c1ccc(S(=O)(=O)N2CCN(C(=O)CN3C(=O)NC(C)(c4ccccc4)C3=O)CC2)cc1 (stereo not drawn) 0.837%, COC(=O)NNC1=CC(=O)CC(C)(C)C1 2.34%, N#CC1=C(N)N(c2ccccc2)C2=C(C(=O)CCC2)C1c1ccccc1 (stereo not drawn) -1.9%, COc1ccc(CNC(=O)C2CCCC2)cc1 -1.07%

inhibition, active:
CCOC(=O)/C(C#N)=C/c1ccc(N2CCCCC2)cc1 91%, CCOc1ccc(C2C3=C(CCCC3=O)N(CC(=O)O)C3=C2C(=O)CCC3)cc1 63.4%, CN(C)c1ccc(/C=N/Nc2cc(N3CCOCC3)nc(N3CCOCC3)n2)cc1 25.8%, OCCNCc1cccc(OCc2ccccc2Cl)c1 17.6%, CC(C)(C)c1ccc(C(=O)NCCn2c(N)c(C#N)c3nc4ccccc4nc32)cc1 82.8%, O=C(Nc1ccc2sc3ccccc3c(=O)c2c1)c1ccccc1Cl 97.7%, CCCC(=O)N1CCc2[nH]c3ccccc3c2C1 29%, CC(OC(=O)CNC(=O)c1cccc(F)c1)C(=O)NC1CCCCC1C (stereo not drawn) 18.8%, NC(=O)c1c(Nc2nc3c(F)cccc3s2)sc2c1CCCC2 154%, Cc1ccc(/C=C(\C#N)C(=O)Nc2cccc3ncccc23)o1 24.4%, CCOC(=O)/C(C#N)=C/c1ccc(N2CCN(Cc3ccccc3)CC2)cc1 72.8%, O=c1oc2cc(O)ccc2cc1-c1ccc(F)cc1 149%, CC(C)(C)OC(=O)c1c(N)n(CCCN2CCCC2=O)c2nc3ccccc3nc12 41.8%
